Results taken from PMC4552634, “A New Set of Chemical Starting Points with Plasmodium falciparum Transmission-Blocking Potential for Antimalarial Drug Discovery” (PLoS ONE, 2015).
In all, about 13,000 compounds went through this assay and about 3,200 (25%) showed an effect of 50% or more. This is one part of the list.

Each molecule was assayed on P. falciparum stage V gametocytes. Conditions: 48 h, 5 µM; inhibitor.
Design: BacTiter-Glo ATP luminescence viability of purified stage V gametocytes in 384-well plates, per cent inhibition versus DMSO

Row | SMILES | % Inhibition
1 | Nc1nc(N)c2c(ccc3c2cnn3S(=O)(=O)N2CCCC2)n1 [TCMDC-137852] | -71.91%
2 | OCCN1CCN(Cc2ccc(-c3cccc(-c4nc5ccc(F)cc5[nH]4)c3)cc2)CC1 [TCMDC-133032] | -6.536%
3 | Cn1cnc2nc(NCCc3ccccc3)nc(NCc3cccc4ccccc34)c21 [TCMDC-131862] | 52.06%
4 | COc1ccc(CCn2c(=N)c(C(=O)NCc3ccccc3)cc3c(=O)n4ccccc4nc32)cc1 [TCMDC-124472] | 34.54%
5 | COc1c(C=NNc2nc(Nc3ccccc3)nc(Nc3ccccc3)n2)ccc(Br)c1O [TCMDC-125800] | 79.97%
6 | Cc1noc(C)c1-c1cccc(C(=O)NC2CCN(CCNC(=O)C(c3ccccc3)c3ccccc3)CC2)c1 [TCMDC-133354] | 85.49%
7 | Cc1nccn1Cc1cc(C(C)(C)C)c(O)c(C(C)(C)C)c1 [TCMDC-131329] | -8.756%
8 | CCC(C)CN1CCN(c2ccc(NC(=O)c3cccs3)cc2)C(C)C1 (stereo not drawn) [TCMDC-134996] | 6.92%
9 | COc1cccc(C2CCN(CCN3CCC(NC(=O)c4ccc(-c5ccc(C(F)(F)F)cc5)cc4)CC3)CC2)c1 [TCMDC-138819] | 18.98%
10 | CC1(CCCCN2CCC(Cc3ccccc3)CC2)C(=O)Nc2ccccc21 (stereo not drawn) [TCMDC-140796] | 0.5554%
11 | COc1ccc(Cc2c(C)nc3nc(N)nc(N)c3c2C)cc1 [TCMDC-137660] | 3.866%
12 | Cc1ccc(OC2CCN(c3ccc(C(=O)NC4CC4)cn3)CC2)cc1 [TCMDC-134059] | 7.555%
13 | O=C(N1CCN(c2ccc(C(F)(F)F)cc2[N+](=O)[O-])CC1)C(Cl)(Cl)Cl [TCMDC-124371] | -2.22%
14 | COC(=O)c1cccc(CNCc2cccc(-c3ccc(-c4nc5ccccc5[nH]4)s3)c2)c1.O=C(O)C(F)(F)F [TCMDC-132944] | -0.1401%
15 | CCCC1N=C(N)N=C(N)N1c1ccc(CC)cc1 (stereo not drawn) [TCMDC-131300] | -2.095%
16 | O=S(=O)(Nc1ccc(CCN2CCC(N3CCCCC3)CC2)cc1)c1cccc2cccnc12 [TCMDC-134081] | 43.01%
17 | CC(C)(C)c1ccc(-c2nnc(N)nc2N)cc1 [TCMDC-137284] | -12.55%
18 | Cc1ccc(Nc2nccc(NCC(O)c3cccc(F)c3)n2)cc1 (stereo not drawn) [TCMDC-136572] | -5.913%
19 | CC[C@H]1CN2CC[C@H]1C[C@H]2[C@H](O)c1cc(-c2ccc(Cl)c(Cl)c2)nc2ccc(OC)cc12 [TCMDC-141216] | 98.02%
20 | COc1cc(Cc2cnc(N)nc2N)cc(OCCCCC2SC(=O)NC2=O)c1Br (stereo not drawn) [TCMDC-137240] | 11.21%
21 | O=C(COc1ccc(Cl)c(Cl)c1)NCCCCCN1CCCN(C(=O)Nc2ccc(Cl)c(Cl)c2)CC1 [TCMDC-136292] | 72.04%
22 | C(=NNc1ccnc2ccccc12)c1ccncc1 [TCMDC-142016] | -6.172%
23 | NC1CCCN(Cc2cccc(-c3ccc(-c4nc5ccc(C(F)(F)F)cc5[nH]4)cc3)c2)C1 (stereo not drawn) [TCMDC-133839] | 50.43%

Row | SMILES | % Inhibition
24 | CS(=O)(=O)CCNCc1cccc(-c2cc3c(Nc4ccc5c(cnn5Cc5ccccc5)c4)ncnc3s2)c1 [TCMDC-134664] | -36.31%
25 | CCCN(CCC)C(=O)c1cc(-c2cccc(C)c2)nc2ccccc12 [TCMDC-124452] | -15.82%
26 | CN(CCCNCc1cccc2ccccc12)CCCNCc1cccc2ccccc12 [TCMDC-137905] | 108.9%
27 | CNc1nc(NN=Cc2ccccc2Cl)nc(Nc2cccc(C(F)(F)F)c2)n1 [TCMDC-124188] | -11.55%
28 | COc1ccc(CN2CCC(NCc3cccc([N+](=O)[O-])c3)CC2)cc1 [TCMDC-141201] | 64.68%
29 | CCCS(=O)(=O)c1nc(S(=O)(=O)c2ccc(Cl)cc2)c(N2CCCCC2)s1 [TCMDC-124768] | -49.43%
30 | Brc1cc(CNCCCNc2nc3ccccc3[nH]2)sc1Br [TCMDC-139801] | 12.5%
31 | O=c1cc(NCCCNCc2cccc(SC(F)(F)F)c2)[nH]c2ccccc12 [TCMDC-139420] | -38.07%
32 | CN(C)c1ccc(-c2csc(C(=O)NCC3CCN(Cc4ccc(C(C)(C)C)cc4)C3)c2)cc1 (stereo not drawn) [TCMDC-134449] | 80.7%
33 | CN(C)c1nc2cc(-n3cnc4cc(-c5ccc(Cl)cc5)sc4c3=O)ccc2n1CCCN1CCCC1 [TCMDC-138922] | 42.12%
34 | CN(C)CCN1CCN(Cc2cccc(-c3csc(-c4nc5ccccc5[nH]4)c3)c2)CC1 [TCMDC-133793] | 29.26%
35 | Fc1cccc(COc2ccc(Nc3ncnc4sc(C#C[C@H]5CC[C@H](CN6CCOCC6)N5)cc34)cc2Cl)c1 [TCMDC-135417] | -15.95%
36 | CN1CCN(c2ccc(-c3cc(-c4ccncc4)c(-c4ccc(Cl)c(O)c4)o3)cc2)CC1 [TCMDC-141308] | 9.946%
37 | O=C(NCCCCN1CCC(c2ccc3c(c2OCCOCCO)CCCC3)CC1)c1ccc(-c2ccc(C(F)(F)F)cc2)cc1 [TCMDC-138762] | 96.11%
38 | Cc1sc2ccc(Cl)cc2c1S(=O)(=O)Nc1ccc2nccc(N3CC(C)NC(C)C3)c2c1 (stereo not drawn) [TCMDC-139550] | 20.27%
39 | CCC(C)NC(=O)Nc1ccc(-c2cccc(-c3nc4c(C)cccc4[nH]3)c2)cc1 (stereo not drawn) [TCMDC-133238] | -3.731%
40 | CN(C)CCNCc1cccc(-c2ccc3c(Nc4cc(O)c(Cl)cc4F)ccnc3c2)c1 [TCMDC-138413] | 57.17%
41 | O=C(/C=C/c1ccc(Cl)cc1)NCCCCCN1CCCC(C(=O)Nc2cccc(Cl)c2)C1 (stereo not drawn) [TCMDC-136121] | 90.21%
42 | CN(Cc1cccc(F)c1)C1CCCN(c2cc(NC(=O)c3ccccc3)ccn2)C1 (stereo not drawn) [TCMDC-135013] | 1.109%
43 | CN(c1ccc2c(c1)nc(NCc1ccccc1)n2C)c1ccnc(Nc2ccc(CS(C)(=O)=O)cc2)n1 [TCMDC-138740] | 25.8%
44 | CC1(C)[C@H]2CC[C@@H](CNc3nc(NCC(=O)Nc4ccc5ccccc5c4)nc(N4CCC(N5CCCC5)CC4)n3)[C@@H]1C2 [TCMDC-139977] | 10.19%
45 | CC(=O)Nc1ccc(OCCCCCOc2ccc(NC(C)=O)cc2Cl)c(Cl)c1 [TCMDC-137222] | -37.52%
46 | COc1ccc(CN2CCN(Cc3cc(Cl)ccc3O)CC2CCO)c(C)c1C (stereo not drawn) [TCMDC-124638] | -22.47%

Row | SMILES | % Inhibition
47 | O=C(C=Cc1ccc(Cl)c(Cl)c1)NCCCCCN1CCC(CCCNC(=O)c2sc3ccccc3c2Cl)CC1 [TCMDC-139573] | 86.01%
48 | NS(=O)(=O)c1cccc(N=Cc2c(O)[nH]c3ccc(S(=O)(=O)Cc4c(Cl)cccc4Cl)cc23)c1 [TCMDC-135947] | 101.9%
49 | CCc1c[nH]c2c(N(c3ccccc3)S(C)(=O)=O)cc(C(=O)N[C@@H](Cc3ccccc3)[C@H](O)CNC(C)(C)CCCC(C)C)cc12 [TCMDC-135319] | 124.7%
50 | Cc1cccc2nc(-c3ccc(-c4cccc(CNCC5CCCO5)c4)s3)[nH]c12.O=C(O)C(F)(F)F (stereo not drawn) [TCMDC-133094] | 10.18%
51 | Cc1ccccc1CCNC(=O)c1ccc(N2CCN(c3ccncc3)CC2)nc1 [TCMDC-134588] | 6.86%
52 | c1ccc2[nH]c(-c3ccc(-c4ccc(CN5CCN(c6ccncc6)CC5)cc4)s3)nc2c1 [TCMDC-136770] | -27.84%
53 | COC(=O)CCCCCOc1cc(Cc2cnc(N)nc2N)cc(OC)c1OC [TCMDC-137678] | -5.017%
54 | N#Cc1ccc(-c2ccc(OCC(O)CN3CCCN(Cc4cccc(O)c4Cl)CC3)cc2)cc1 (stereo not drawn) [TCMDC-141431] | -23.75%
55 | CCCCCC(C)C(C)c1cc(O)c2c(c1)OC(C)(C)CC2(O)c1ccccn1 (stereo not drawn) [TCMDC-131713] | -6.865%
56 | CCc1[nH]nc(C(=O)NC2CCN(CC3(c4ccc(OC)cc4)CCCCC3)CC2)c1C [TCMDC-124840] | 100.4%
57 | O=C(NCCN1CCC(c2ncc(-c3ccccc3)o2)CC1)c1ccc(NC(=O)c2ccc(Cl)cc2)cc1 [TCMDC-138483] | -8.107%
58 | CC1(C)N=C(N)N=C(N)N1c1cc(Cl)c(Cl)cc1Cl [TCMDC-124503] | -35.38%
59 | CN(Cc1cccc(O)c1)C1CCCN(c2cc(NC(=O)c3ccc(F)cc3)ccn2)C1 (stereo not drawn) [TCMDC-134960] | -31.52%
60 | Cc1cc(Br)c(OCCCON2C(N)=NC(N)=NC2(C)C)c(Br)c1 [TCMDC-131365] | 37.66%
61 | COc1ccc(CNC2Cc3ccccc3C2)cc1-c1ccc(S(=O)(=O)NCc2ccccc2)s1 [TCMDC-132252] | 67.04%
62 | CC(C)C[C@@H](NC(=O)OC(C)(C)C)C(=O)Nc1ccc(Cc2ccc(NC(=O)[C@@H](CC(C)C)NC(=O)OC(C)(C)C)cc2)cc1 [TCMDC-131869] | -46.99%
63 | CS(=O)(=O)CCNCc1nc(-c2ccc3ncnc(Nc4ccc(OCc5cccc(F)c5)c(Cl)c4)c3c2)cs1 [TCMDC-138499] | -12.17%
64 | COc1cc(NCC(CN)Cc2ccc3c(c2)OCO3)nc2ccccc12.Cl (stereo not drawn) [TCMDC-140387] | 69.08%
65 | CN(CCN(C)CC(O)c1ccc(Cl)c(Cl)c1)CC(O)c1ccc(Cl)c(Cl)c1 (stereo not drawn) [TCMDC-141988] | -33.12%
66 | COc1cccc(NC(=O)[C@H](C)n2c(=O)[nH]c3ccccc3c2=O)c1 [TCMDC-124998] | 68.49%
67 | COc1ccc(C2C(C(=O)Nc3cc(Cl)c(OC)cc3OC)c3ccccc3C(=O)N2C)cc1 (stereo not drawn) [TCMDC-123596] | 80.19%
68 | Cc1ccc(CN2CCN(c3cc4c(cc3Cl)CCN4C(=O)Cc3ccc(Cl)c(NC(=O)Nc4cccc(C#N)c4)c3)CC2)cc1 [TCMDC-139471] | 12.97%
69 | O=[N+]([O-])c1cccc(C=NNc2nc(Nc3ccccc3)nc(Nc3ccccc3)n2)c1 [TCMDC-125797] | 40.05%
